Key:
Assay in all cases: SPOT peptide array binding signal intensity (averaged, normalized) (arbitrary units (background-subtracted, floor 0; scale differs between SH3 domains)); higher = stronger binding of the SH3 domain to the peptide
[1] = biological target: AgAbp1
Description: (§1)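 GST-tagged SH3 domains from S. cerevisiae (Sc), A. gossypii (Ag), C. albicans (Ca) and S. pombe (Sp) were incubated at 10 ug/ml overnight at 4 C on cellulose SPOT membranes carrying 292 synthetic 15-mer peptides mined from the S. cerevisiae proteome (cysteines replaced by serines). Binding was detected with anti-GST antibody, HRP secondary and chemiluminescence, quantified with Genespotter, and reported as normalized spot intensities averaged over biological replicates.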

[2] = biological target: AgBbc1
Description: as §1

[3] = biological target: AgBem1-D1
Description: as §1

[4] = biological target: AgBzz1-D1
Description: as §1

[5] = biological target: AgBzz1-D2
Description: as §1

[6] = biological target: AgCyk3
Description: as §1

[7] = biological target: AgFus1
Description: as §1

[8] = biological target: AgHof1
Description: as §1

[9] = biological target: AgHse1
Description: as §1

[10] = biological target: AgLsb1
Description: as §1

[11] = biological target: AgLsb4
Description: as §1

[12] = biological target: AgMyo5
Description: as §1

[13] = biological target: AgNbp2
Description: as §1

[14] = biological target: AgRvs167
Description: as §1

[15] = biological target: AgSho1
Description: as §1

[16] = biological target: AgSla1-D1-D2
Description: as §1

[17] = biological target: AgSla1-D3
Description: as §1

[18] = biological target: CaAbp1-D1
Description: as §1

[19] = biological target: CaAbp1-D2
Description: as §1

[20] = biological target: CaBbc1
Description: as §1

[21] = biological target: CaBem1-D1
Description: as §1

[22] = biological target: CaBzz1-D1
Description: as §1

[23] = biological target: CaBzz1-D2
Description: as §1

[24] = biological target: CaCyk3
Description: as §1

[25] = biological target: CaFus1
Description: as §1

[26] = biological target: CaHof1
Description: as §1

[27] = biological target: CaHse1
Description: as §1

[28] = biological target: CaLsb1
Description: as §1

[29] = biological target: CaLsb4
Description: as §1

[30] = biological target: CaMyo5
Description: as §1

[31] = biological target: CaNbp2
Description: as §1

[32] = biological target: CaRvs167
Description: as §1

[33] = biological target: CaRvs167-3
Description: as §1

[34] = biological target: CaSho1
Description: as §1

[35] = biological target: CaSla1-D1-D2
Description: as §1

[36] = biological target: CaSla1-D3
Description: as §1

[37] = biological target: ScAbp1
Description: as §1

[38] = biological target: ScBbc1
Description: as §1

[39] = biological target: ScBem1-D1
Description: as §1

[40] = biological target: ScBzz1-D1
Description: as §1

[41] = biological target: ScBzz1-D2
Description: as §1

[42] = biological target: ScCyk3
Description: as §1

[43] = biological target: ScFus1
Description: as §1

[44] = biological target: ScHof1
Description: as §1

[45] = biological target: ScHse1
Description: as §1

[46] = biological target: ScLsb1
Description: as §1

[47] = biological target: ScLsb2
Description: as §1

[48] = biological target: ScLsb3
Description: as §1

[49] = biological target: ScLsb4
Description: as §1

[50] = biological target: ScMyo3
Description: as §1

[51] = biological target: ScMyo5
Description: as §1

[52] = biological target: ScNbp2
Description: as §1

[53] = biological target: ScPex13
Description: as §1

[54] = biological target: ScRvs167
Description: as §1

[55] = biological target: ScSho1
Description: as §1

[56] = biological target: ScSla1-D1-D2
Description: as §1

[57] = biological target: ScSla1-D3
Description: as §1

[58] = biological target: SpAbp1-D1
Description: as §1

[59] = biological target: SpBbc1
Description: as §1

[60] = biological target: SpBzz1-D1
Description: as §1

[61] = biological target: SpBzz1-D2
Description: as §1

[62] = biological target: SpCyk3
Description: as §1

[63] = biological target: SpHof1
Description: as §1

[64] = biological target: SpHof1-2
Description: as §1

[65] = biological target: SpHof1-3
Description: as §1

[66] = biological target: SpHse1
Description: as §1

[67] = biological target: SpLsb1
Description: as §1

[68] = biological target: SpLsb4
Description: as §1

[69] = biological target: SpMyo1
Description: as §1

[70] = biological target: SpNbp2
Description: as §1

[71] = biological target: SpPex13
Description: as §1

[72] = biological target: SpRvs167
Description: as §1

[73] = biological target: SpSla1-D1-D2
Description: as §1

[74] = biological target: SpSla1-D3
Description: as §1

Binder: PVLPPPRSPNRPTLS
- SPOT peptide array binding signal intensity [1]: 24
- SPOT peptide array binding signal intensity [2]: 700
- SPOT peptide array binding signal intensity [3]: 43
- SPOT peptide array binding signal intensity [4]: 20
- SPOT peptide array binding signal intensity [5]: 1
- SPOT peptide array binding signal intensity [6]: ≤ 0
- SPOT peptide array binding signal intensity [7]: ≤ 0
- SPOT peptide array binding signal intensity [8]: 9
- SPOT peptide array binding signal intensity [9]: ≤ 0
- SPOT peptide array binding signal intensity [10]: 1
- SPOT peptide array binding signal intensity [11]: 369
- SPOT peptide array binding signal intensity [12]: 15.5
- SPOT peptide array binding signal intensity [13]: 1.5
- SPOT peptide array binding signal intensity [14]: 5.67
- SPOT peptide array binding signal intensity [15]: ≤ 0
- SPOT peptide array binding signal intensity [16]: ≤ 0
- SPOT peptide array binding signal intensity [17]: 0.5
- SPOT peptide array binding signal intensity [18]: 418
- SPOT peptide array binding signal intensity [19]: 79
- SPOT peptide array binding signal intensity [20]: 1660
- SPOT peptide array binding signal intensity [21]: 31
- SPOT peptide array binding signal intensity [22]: 264
- SPOT peptide array binding signal intensity [23]: 56
- SPOT peptide array binding signal intensity [24]: 67
- SPOT peptide array binding signal intensity [25]: ≤ 0
- SPOT peptide array binding signal intensity [26]: 2
- SPOT peptide array binding signal intensity [27]: 1.5
- SPOT peptide array binding signal intensity [28]: ≤ 0
- SPOT peptide array binding signal intensity [29]: 1570
- SPOT peptide array binding signal intensity [30]: 2.5
- SPOT peptide array binding signal intensity [31]: 126
- SPOT peptide array binding signal intensity [32]: 114
- SPOT peptide array binding signal intensity [33]: 16.5
- SPOT peptide array binding signal intensity [34]: ≤ 0
- SPOT peptide array binding signal intensity [35]: 110
- SPOT peptide array binding signal intensity [36]: ≤ 0
- SPOT peptide array binding signal intensity [37]: 47.5
- SPOT peptide array binding signal intensity [38]: 186
- SPOT peptide array binding signal intensity [39]: 3.5
- SPOT peptide array binding signal intensity [40]: 20
- SPOT peptide array binding signal intensity [41]: 10
- SPOT peptide array binding signal intensity [42]: ≤ 0
- SPOT peptide array binding signal intensity [43]: ≤ 0
- SPOT peptide array binding signal intensity [44]: 63
- SPOT peptide array binding signal intensity [45]: ≤ 0
- SPOT peptide array binding signal intensity [46]: 284
- SPOT peptide array binding signal intensity [47]: 4
- SPOT peptide array binding signal intensity [48]: 4370
- SPOT peptide array binding signal intensity [49]: 372
- SPOT peptide array binding signal intensity [50]: 150
- SPOT peptide array binding signal intensity [51]: 14.5
- SPOT peptide array binding signal intensity [52]: 16
- SPOT peptide array binding signal intensity [53]: 47
- SPOT peptide array binding signal intensity [54]: 1120
- SPOT peptide array binding signal intensity [55]: 7
- SPOT peptide array binding signal intensity [56]: 483
- SPOT peptide array binding signal intensity [57]: 12.5
- SPOT peptide array binding signal intensity [58]: 70
- SPOT peptide array binding signal intensity [59]: 26
- SPOT peptide array binding signal intensity [60]: 295
- SPOT peptide array binding signal intensity [61]: ≤ 0
- SPOT peptide array binding signal intensity [62]: 1
- SPOT peptide array binding signal intensity [63]: 7.5
- SPOT peptide array binding signal intensity [64]: 12.5
- SPOT peptide array binding signal intensity [65]: 46.5
- SPOT peptide array binding signal intensity [66]: 108
- SPOT peptide array binding signal intensity [67]: 866
- SPOT peptide array binding signal intensity [68]: 3730
- SPOT peptide array binding signal intensity [69]: 71.2
- SPOT peptide array binding signal intensity [70]: 8
- SPOT peptide array binding signal intensity [71]: ≤ 0
- SPOT peptide array binding signal intensity [72]: 1240
- SPOT peptide array binding signal intensity [73]: ≤ 0
- SPOT peptide array binding signal intensity [74]: ≤ 0

From the supplement of paper PMC4466140
